The campaign covered roughly 5,500 compounds. About 2,000 (36%) were called active. Another 18% or so got no clear call; they are omitted. No stated cut-off is given here; in the data, active means normalized growth mostly below about 0.91 (no sharp cut-off); inconclusive means no clear call, values can overlap the other calls; inactive means mostly above about 0.92. The list shows a part of the results.
Experiment: chemical genetic growth profiling, strain panel (AID 1159580);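 further: tested at 20 µM; growth read once vehicle control cultures reached saturation at 30 °C; 1 = growth at the plate median or of vehicle wells; lower values mean less growth of the strain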
Conditions: S. cerevisiae deletion strains, growth OD

Measured: normalized growth

COc1ccc2c(c1OC)C(=O)O[C@H]2[C@@H]1c2cc3c(cc2CCN1C)OCO3
inactive: locus YAL013W, strain DEP1, active compounds read low 1.01 | locus YAL040C, strain CLN3, active compounds read low 0.973 | locus YCL061C, strain MRC1 (second series), active compounds read low 1.01 | locus YDR363W, strain ESC2, active compounds read low 1.02 | locus YER002W, strain NOP16, active compounds read low 1.03 | locus YMR263W, strain SAP30, active compounds read low 1 | locus YNL197C, strain WHI3, active compounds read low 1.01 | locus YNL224C, strain SQS1, active compounds read low 0.996 | locus YNL322C, strain KRE1, active compounds read low 1.02 | locus YOR083W, strain WHI5 (second series), active compounds read low 1.07 | locus YPL055C, strain LGE1, active compounds read low 1.01
active: locus YGR078C, strain PAC10, active compounds read low 0.428

— PubChem BioAssay AID1159580 (chemical genetic matrix, 2015)
